Bioassay records as filed in PubChem.
EBV gp42 block – EBV gp42 inhibition. Fluorescence polarization binding assay, mP read-out. inhibition, % (tested at 21.74 µM). Q1HVG2. 220,000 compounds, 0.42% hits; in the data active means inhibition above about 50%
MEX-5 binding – C. elegans MEX-5 TCR-2 RNA binding activity; MEX-5/FITC-TCR2 RNA binding, fluorescence polarization; hits give low values; activity score (negative = inhibition of binding), % at 10 µM; 300,000 compounds, 0.38% hits; AID 1832;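 active means inhibition past about -25% in most replicates, and total fluorescence under double the plate's negative control median, limit read from the data; inconclusive means replicates evenly split on the limit, or fluorescence at least double controls; inactive means too little inhibition in most replicates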;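 further: 0% = DMSO and -100% = 5 µM competing unlabeled TCR2 RNA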
MLLE-PAM2 inh – blocks PAM2 peptide binding to the PABP1 MLLE domain | GST-MLLE / FITC-PAM2 fluorescence polarization | AID 588489 | inhibition, % at 20 µM | 360,000 compounds, 0.36% hits; in the data active means inhibition above about 35%, passing the limit was not always enough;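 further: plate controls were DMSO wells with GST-MLLE for no effect and wells lacking GST-MLLE protein for full effect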
Target sequence (P11940 whole entry, looked up, the tested form may be a part): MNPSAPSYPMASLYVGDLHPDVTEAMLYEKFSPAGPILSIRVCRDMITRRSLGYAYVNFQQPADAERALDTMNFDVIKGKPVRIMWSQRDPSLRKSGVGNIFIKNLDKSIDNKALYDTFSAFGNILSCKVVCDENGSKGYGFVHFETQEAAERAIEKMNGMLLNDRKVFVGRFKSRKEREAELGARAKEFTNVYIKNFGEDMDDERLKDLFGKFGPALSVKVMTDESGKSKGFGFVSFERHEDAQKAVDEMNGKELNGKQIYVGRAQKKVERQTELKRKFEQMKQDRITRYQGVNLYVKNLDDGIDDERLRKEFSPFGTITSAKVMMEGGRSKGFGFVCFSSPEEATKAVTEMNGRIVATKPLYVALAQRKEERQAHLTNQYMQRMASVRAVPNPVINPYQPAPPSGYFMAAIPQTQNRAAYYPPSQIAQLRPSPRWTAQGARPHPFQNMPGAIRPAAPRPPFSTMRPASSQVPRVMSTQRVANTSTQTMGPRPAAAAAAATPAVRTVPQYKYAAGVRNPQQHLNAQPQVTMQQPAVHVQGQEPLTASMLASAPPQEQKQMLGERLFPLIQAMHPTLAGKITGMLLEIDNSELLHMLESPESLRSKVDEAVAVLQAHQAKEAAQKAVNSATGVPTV
eIF4H inh – inhibitors of RNA binding by human eIF4H | AID 2012 | inhibition, % at 35 µM | eIF4H fluorescence polarization binding assay | Q15056 | 290,000 compounds, 0.94% hits;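 further: calls also rest on retests at 20 µM and on dose response follow-up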
PABP polyA inh – PABP-poly(A) binding inhibition. P11940. AID 2014. PABP-poly(A) RNA binding, fluorescence polarization. calls only at 35 µM. 290,000 compounds, 1% hits;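 further: calls also rest on retests at 20 µM and on dose response follow-up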
An asterisk follows results filed as active; i = inactive; u = inconclusive; x = not tested or not shown; + = active, no number. Compounds with a hit are over-represented: about 1.8% of the library has one in this group of screens. Unless noted, how the calls were made is not given here.

SMILES	EBV gp42 block	MEX-5 binding	MLLE-PAM2 inh	eIF4H inh	PABP polyA inh
CC1(CCCc2ccc(N(CCCl)CCCl)cc2)NC(=O)NC1=O (stereo not drawn)	x	x	9	x	x
CN1CCN(c2ccc([N+](=O)[O-])c3no[n+]([O-])c23)CC1	141*	-60*	153	u	u
O=C(N/N=C/c1c(O)n(Cc2ccc(F)cc2)c(=O)[nH]c1=O)c1ccccc1	-9	1	-9	12	i
Nc1c(C(=O)NCc2ccco2)c2nc3ccccc3nc2n1CCN1CCCCC1	-3	-4	-48	72*	+
Cc1cc(/C=C2\C(=O)NC(=O)N(c3ccc(F)cc3)C2=O)c(C)n1-c1ccc(C(=O)O)cc1	-18	2	-2	25	+
CCCCn1nnnc1C(c1ccnc2ccccc12)N1CCC2(CC1)C(=O)NCN2c1ccccc1 (stereo not drawn)	x	x	-10	x	x
CCN(CC)c1ccc(N=Cc2c(O)n(Cc3ccco3)c(=O)[nH]c2=O)cc1	-34	x	-51	u	u
Oc1c(Cl)cccc1Cc1cc(Cl)cc(Cl)c1O	x	x	8	x	x
CCOC(=O)c1c(/N=C/c2c(O)n(-c3ccccc3F)c(=S)[nH]c2=O)sc2c1CCCC2	130*	-9	-72	-7	i
Cc1ccc(N2C(=O)NC(=O)/C(=C\c3cc(C)n(-c4ccc(C(=O)O)cc4)c3C)C2=O)cc1	x	-35*	3	42	i
O=S(=O)(c1cc(Cl)cc(Cl)c1)N1Cc2cc(-c3cccc(F)c3)ccc2-n2nncc2C1	x	x	-10	x	x
CCCCC(=O)N/N=C/c1c(O)n(CC)c(=S)[nH]c1=O	-22	-1	-7	56*	i
C#C[C@]1(O)CC[C@H]2[C@@H]3[C@H](O)C[C@H]4C[C@@H](O)CC[C@]4(C)[C@H]3CC[C@@]21C	x	x	3	x	x
CCOC(=O)c1c(/N=C/c2c(O)n(-c3ccc(F)cc3)c(=S)[nH]c2=O)sc2c1CCCC2	56*	1	-13	4	i
COc1ccc(N2C(=O)CC(=O)NC2=O)cc1	-15	8	-5	u	+
CCCCn1c(O)c(/C=N/N2CCOCC2)c(=O)[nH]c1=S	-11	-4	-5	-8	i
Cc1cccc(N2C(=O)CC(=O)NC2=O)c1	-22	1	-29	69*	i
CC(C)N1C(=O)CC2(CC[N+](C)(CCOC(=O)C(O)(c3ccccc3)c3ccccc3)CC2)C1=O (stereo not drawn)	-3	1	-107	1.2*	+
COc1cccc(C(c2nnnn2C2CCCCC2)N2CCC3(CC2)C(=O)NCN3c2ccccc2)c1OC (stereo not drawn)	x	x	-1	x	x
O=c1[nH]c(=S)n(Cc2ccco2)c(O)c1C=NCc1cccs1	2	-3	21	53*	+
CCCCn1c(O)c(C(CC)=Nc2ccc(C(=O)O)cc2)c(=O)[nH]c1=O	-13	-1	-3	62*	i
O=C(O)CCC(=O)NCCC1=c2ccccc2=N/C1=C\c1c(O)n(Cc2ccc(F)cc2)c(=S)[nH]c1=O	82*	-1	-15	34	i
NC(Cc1ccc(Cl)cc1)c1csc(Nc2ncccn2)n1 (stereo not drawn)	x	x	4	x	x
O=C1NCN(c2ccccc2)C12CCN(C(c1cccc3ccccc13)c1nnnn1C1CCCC1)CC2 (stereo not drawn)	x	x	-1	x	x
CCCCn1c(O)c(C(C)=NCCc2c[nH]c3ccccc23)c(=O)[nH]c1=O	10	-3	-1	84*	+
SMILES	EBV gp42 block	MEX-5 binding	MLLE-PAM2 inh	eIF4H inh	PABP polyA inh
O=c1[nH]c(=O)n(CCc2ccc(F)cc2)c(O)c1C=NCCCn1ccnc1	-53	-40*	-39	20	i
COc1ccccc1-n1c(O)c(/C=C2\C=Nc3ccccc32)c(=O)[nH]c1=O	x	-35*	-104	u	u
CCn1nc(-c2ccccc2)nc2c(=O)n(C)c(=O)nc1-2	98*	u	-1	u	i
Cc1ccc(N2C(=O)CC(=O)NC2=O)cc1	-20	8	-17	u	u
Cc1nc2ccccn2c1P(=S)(c1ccccc1)c1ccccc1	x	x	-5	x	x
CCCCCCn1c(O)c(C=Nc2ccccc2N2CCOCC2)c(=O)[nH]c1=S	-53	-31*	-79	-6	i
CCOC(=O)c1ccc(N=Cc2c(O)n(-c3ccccc3F)c(=S)[nH]c2=O)cc1	-20	1	-69	-4	i
CN(C)CCCN=Cc1c(O)n(CCc2ccc(F)cc2)c(=O)[nH]c1=O	-17	-12	-2	0	i
CCN(CC)c1ccc(N=Cc2c(O)n(CCc3ccc(OC)c(OC)c3)c(=O)[nH]c2=O)cc1	83*	-4	-91	27	i
COc1ccc(Cn2c(N)c(C(=O)NCc3ccco3)c3nc4ccccc4nc32)cc1OC	x	x	-30	12	i
Cc1ccccc1OP(=O)(Oc1ccccc1C)N1CCOCC1	x	x	-7	x	x
C=CCn1c(O)c(C(C)=NCCc2c[nH]c3ccccc23)c(=O)[nH]c1=O	-1	0	-12	1	i
CC(=O)Nc1ccc(S(=O)(=O)N2Cc3ccccc3-n3nncc3C2)cc1	x	x	-4	x	x
CCN(CC)c1ccc(N=Cc2c(O)n(-c3cc(OC)ccc3OC)c(=O)[nH]c2=O)cc1	-44	-15	-96	99*	+
CN(C)CCCN=Cc1c(O)n(CCc2ccccc2)c(=O)[nH]c1=O	-71	8	-86	96*	i
CC1CCN(C(CC(=O)c2ccccc2)C(=O)c2ccccc2)CC1 (stereo not drawn)	x	x	20	x	x
O=[N+]([O-])c1ccc(N(CCO)CCO)c2c1no[n+]2[O-]	x	x	58	x	x
O=C(NCC1=C(c2cccc3ccccc23)C[C@@H]2CC[C@H]1N2Cc1ccco1)c1ccc([N+](=O)[O-])cc1	x	x	4	x	x
C=CCn1c(O)c(C(CC)=Nc2ccc(C(=O)O)cc2)c(=O)[nH]c1=O	-4	0	-1	20	i
CCN(CC)CCOC(=O)C(O)(c1ccccc1)c1ccccc1	-8	x	-9	-15	i
CN1/C(=C\C=C\C2=[N+](C)c3ccc4ccccc4c3C2(C)C)C(C)(C)c2ccccc21	97*	x	x	u	u
CCC(C)(O)C(=O)OC1C(=O)OC2CC3C(C)=CC(O)C(O)C3(C)C3C4(O)OCC23C1C(C)C4O (stereo not drawn)	x	x	0	x	x
C=CCn1c(O)c(/C=C2\C=Nc3ccccc32)c(=O)[nH]c1=O	-22	3	-44	u	+
O=c1[nH]c2ccccc2n1C1CCN(C(c2cc3ccccc3o2)c2nnnn2-c2ccc3c(c2)OCCO3)CC1 (stereo not drawn)	x	x	-12	x	x
Cn1cc(NC(=O)CCl)cn1	-60	-1	7	1.5*	i
O=C1CC(=O)N(c2cccc(Cl)c2)C(=O)N1	-19	4	-26	u	u
NC(=O)c1ccc(N=Cc2c(O)n(Cc3ccco3)c(=O)[nH]c2=O)cc1	11	-8	-4	55	+
CN1/C(=C\C=C2C(=O)NC(=O)NC2=O)C(C)(C)c2ccccc21	-314	-86*	-148	u	i
